From PubChem BioAssay (NCATS)
Records with an inconclusive call do not appear. A number with no mark means an inactive call. Active and inactive are the calls of the source. Calls come from the whole dose curve; as a rule, active = well fitted inhibition curve with a large enough effect; inconclusive = small, poorly fitted or top-dose-only effect; inactive = flat fitted curve, though single readings scatter.

These molecules were tested on PC26 (assay: qHTS profiling for inhibitors of Plasmodium falciparum proliferation (AID 504749; note: nearly all actives have a fitted effect of over 60% in size;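 for activity, negative = inhibition: 0% = DMSO vehicle and full inhibition = artemisinin control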)). Settings: P. falciparum in erythrocytes, SYBR Green DNA, 72 h; series mostly up to 28.7 µM; activity, negative = inhibition: at the top concentration.
Method in brief: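 SYBR Green fluorescence (ex 485 nm, em 535 nm) reports parasite DNA after 72 h compound exposure of infected red cells at 0.3% parasitemia, 2.5% hematocrit; signal normalized to 0.29 uM artemisinin and vehicle wells.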
Potency is the fitted concentration of half-maximal effect.

Structure (SMILES)	activity, negative = inhibition	Potency
CC(=O)Nc1ccc(OC(C)=O)cc1	5.77%	
CC(C)(C)c1ccc2c(S(=O)(=O)O)c(C(C)(C)C)ccc2c1	11.5%	
CCCCCCCCCCCCOCCCN	3.08%	
COC(=O)C(CN)c1c[nH]c2ccc(OC)cc12 (stereo not given)	-8.85%	
CC1(C)S[C@@H]2[C@H](NC(=O)C3(N)CCCCC3)C(=O)N2[C@H]1C(=O)O	1.53%	
FC(F)(F)C(F)(F)C(F)(F)C(F)(F)C(F)(F)C(F)(F)F	3.37%	
CCCCO	1.12%	
CCOC(=O)c1c[nH]c2cc(OCC(C)C)c(OCC(C)C)cc2c1=O		120 nM (active)
CCN(CC)CCOc1ccc2nc(N(C)C)sc2c1	-6.36%	
OCl	1.17%	
COC(=O)CC[C@H](N)C(=O)O	6.82%	
COc1cc(S(C)=O)ccc1-c1nc2ncccc2[nH]1 (stereo not given)	2.68%	
O=C(O)Cc1nn(Cc2ccc(Br)cc2F)c(=O)c2ccccc12	-3.29%	
O=C(O)/C=C/c1ccccc1	2.28%	
Cc1cccc(C)c1NC(=O)NC1=CCCN1C	15.2%	
NCC[C@H](O)C(=O)N[C@@H]1C[C@H](N)[C@@H](O[C@H]2O[C@H](CN)[C@@H](O)[C@H](O)[C@H]2O)[C@H](O)[C@H]1O[C@H]1O[C@H](CO)[C@@H](O)[C@H](N)[C@H]1O	-2%	
CC1=CC(=O)NS(=O)(=O)O1	5.17%	
O=C(O)[C@H]1C(=CCO)O[C@H]2CC(=O)N12	2.28%	
CCC(Cc1c(I)cc(I)c(O)c1I)C(=O)O (stereo not given)	-2.48%	
CCCCC[C@H](O)/C=C/[C@@H]1[C@H]2C/C(=C/CCCC(=O)O)O[C@H]2C[C@H]1O	12.7%	
